Source: PubChem BioAssay (National Center for Advancing Translational Sciences (NCATS))
HCMV inh – inhibitors of human cytomegalovirus. 4.5% of 410,000 active. HFF cells, HCMV-luciferase reporter, 72 h; hits give low values. activity change, negative = inhibition, % at 57.5 µM; in the data active means activity change below about -60%; inconclusive means no clear call, values can overlap the other calls; inactive means above about -39%
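After 16 h attachment at 37C, HFF cells received test compound and HCMV-luciferase (1 PFU/cell); reporter luminescence read 72 h later, data normalized against buffer-only and known inhibitor Salinomycin.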
Lassa entry inh – blocks Lassa virus binding to or entry into cells. Lassa virus pseudotype entry inhibition, cell reporter. Potency, µM (top dose mostly 37.9 µM), usual class: inhibitors. 1.2% of 300,000 active. AID 540256; calls by dose curve; tested in HEK293 cells; further: nearly all actives have a fitted effect of over 50% in size
HCV inhibitor – HCV inhibition. Huh7.5.1 HCVcc-Cre infection, luciferase reporter, 44 h. Potency, µM (highest dose often 41.8 µM), actives largely listed as inhibitors. 3.4% of 340,000 active
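Antiviral activity was scored by luciferase reporter output from cells infected with HCVcc-Cre (~0.5 moi) in presence of compound, 44 h infection period, cells seeded 1,000/well 4 h prior.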
Marburg entry inh – Marburg virus entry inhibition | Marburg virus pseudotyped entry inhibition, cell reporter | Potency, µM (highest dose often 37.8 µM), actives largely listed as inhibitors | 1.8% of 300,000 active | AID 540276; calls by dose curve; tested in HEK293 cells
Pf growth 48h – inhibits P. falciparum growth in the first generation, 48 h; P. falciparum luciferase growth in erythrocytes, 48 h; Potency, µM (highest dose often 28.7 µM), actives largely listed as inhibitors; 5.9% of 310,000 active
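Read-out is firefly luciferase luminescence from an integrated reporter in P. falciparum, so falling signal marks reduced parasite growth. Infected erythrocytes were at 2% hematocrit and 0.1% parasitemia (final) in Albumax-supplemented RPMI 1640.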
Pf growth 96h – inhibits malaria parasite growth, 96 h; AID 504834; 6.9% of 320,000 active; P. falciparum luciferase reporter growth, 96 h; Potency, µM (top dose mostly 28.7 µM), actives largely listed as inhibitors
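P. falciparum expressing integrated firefly luciferase, in erythrocytes at 2% hematocrit, 0.05% parasitemia, incubated with compounds 96 h at 37 C, 5% CO2. Growth inhibition read as loss of luminescence; two-generation exposure targets delayed-death apicoplast inhibitors.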
Numbers stand for hits; 0 = inactive; ? = inconclusive; - = no result given; ! = a repeat was not active; [ ] = remark or other dose. The list is not random: actives were taken first. Their share in the collection is about 14%. Unless noted, the call rests on the fitted dose curve; in most records, active means well fitted inhibition curve with a large enough effect; inconclusive means small, poorly fitted or top-dose-only effect, or another doubt; inactive means no such curve, though single readings can be large or run the other way.

SMILES	HCMV inh	Lassa entry inh	HCV inhibitor	Marburg entry inh	Pf growth 48h	Pf growth 96h
CCCN(CC(=O)Nc1ccc(F)c(F)c1F)C(=O)Cc1ccc(S(=O)(=O)N2CCOCC2)s1	0	-	?	-	12µM	?
CC(=O)c1cccc(NC(=O)N2CCCC2C(=O)NCc2ccc(F)cc2)c1 (stereo not drawn)	0	0	0	0	0	10µM
CCc1ccccc1NC1=NCC(=O)N1Cc1ccc2c(c1)OCO2	0	0	0	0	0	4.15µM
COc1ccccc1NC(=S)NCCc1ccc(S(N)(=O)=O)cc1	0	0	0	0	0	0
N#Cc1cnn(-c2nc(SCc3ccccc3)nc3sc4c(c23)CCCC4)c1N	-101	0	0	0	0	?
O=c1c(Cc2ccc(Cl)cc2)c(O)ccn1Cc1cccc(Cl)c1	0	0	0	0	?	0
Cc1cc(C)c2nc(NC(=O)[C@@H](NC(=O)c3cccc(S(=O)(=O)N4CCOCC4)c3)C(C)C)sc2c1	0	?	?	0	9.28µM	6.57µM
Cc1ccc(OCC(=O)N2CCC(Cc3ccccc3)CC2)c([N+](=O)[O-])n1	-74.2	-	0	-	?	?
O=C1NC(=Nc2ccccc2Cl)SC1(CO)CO	0	-	0	-	0	13µM
CCN(CC(=O)Nc1ccc(S(=O)(=O)N2CCCC2)cc1)CC(=O)Nc1ccccc1C(F)(F)F	0	-	11.2µM	-	-	-
Cc1cc2ncn(/N=C/c3cc(Br)ccc3O)c2cc1C	0	-	-	0	1µM	?
CCOC(=O)c1cccc(NC(=O)CN2C(=O)c3ccccc3Sc3ncccc32)c1	0	?	-	-	-	-
CSCCC(NS(=O)(=O)c1cccs1)C(=O)Nc1ccc(C)c(Cl)c1 (stereo not drawn)	0	0	-	0	-	-
C=CCn1c(SCC(=O)O)nc2sc(CC)cc2c1=O	0	0	0	0	0	?
CC1CCN(S(=O)(=O)c2ccc(C(=O)OC(C)C(=O)N(C)C3CCCCC3)cc2)CC1 (stereo not drawn)	?	0	0	0	0	0
N#Cc1ccccc1S(=O)(=O)N1CCCC(c2nc3c(nnn3Cc3cccc(Cl)c3)c(=O)[nH]2)C1 (stereo not drawn)	?	0	-	0	-	-
COc1ccc(S(=O)(=O)Nc2ccccc2-c2nnn(CC(=O)Nc3ccccc3OC)n2)cc1	0	?	?	?	0	?
Cc1cccc(C)c1NC(=O)C(C(C)C)N1C(=O)C(=O)c2ccccc21 (stereo not drawn)	0	-	-	-	-	-
CCOC(=O)c1oc2ccc(S(=O)(=O)n3nc(-c4cc(OCC)c(OCC)c(OCC)c4)cc3N)cc2c1C	0	0	-	?	-	-
CC1(C)[C@H]2CC[C@]1(C)[C@H](NC(=O)CCN1CCCCC1)C2	-	-	-	0	-	-
COc1ccccc1OCCSc1nc2ccccc2n1CC(=O)N1CCOCC1	0	0	-	0	-	-
COc1ccc2[nH]c(C)c(CCNC(=S)Nc3cc(C)ccc3C)c2c1	-60.6	0	?	0	0	0
COc1ccc([C@H]2N[C@]3(CCCN(Cc4ccc(Br)cc4)C3=O)[C@H]3C(=O)N(C)C(=O)[C@@H]23)cc1	0	-	-	-	-	-
CCN(CC)CCNc1ccc(CO)c2oc3cc(Cl)ccc3c(=O)c12	0	-	-	-	-	-
COc1ccc(C(=O)Cn2nnc(-c3ccccc3NC(=O)c3ccco3)n2)cc1	?	?	?	?	8.28µM	0
SMILES	HCMV inh	Lassa entry inh	HCV inhibitor	Marburg entry inh	Pf growth 48h	Pf growth 96h
COc1ccccc1C(CNC(=O)CNC(=O)c1cccc(Cl)c1)N1CCCC1 (stereo not drawn)	0	0	0	7.08µM	-	-
OC1CCCN(Cc2cn(Cc3ccccc3)nc2-c2cc3ccccc3o2)C1 (stereo not drawn)	0	0	?	26µM	?	0
COc1ncnc2c1ncn2CCCN(CCCc1ccccc1)CCCn1cnc2c(OC)ncnc21	0	-	-	-	-	-
CC(C)c1nnc(-c2ccc(Cl)cc2)c(N(C)C)n1	0	?	0	0	?	9.3µM
CCOc1ccc(Nc2ncnc3c2c(-c2ccccc2)cn3-c2cccc(C)c2)cc1	0	0	-	-	-	-
COC(=O)c1c(Cl)c2n3ccccc3c(C)c(-c3ccccc3)c-2c1C(=O)OC	0	0	13µM	?	?	10µM
Cc1cccc(Nc2nn3c(=O)c4cc5c(cc4nc3s2)OCO5)c1	0	0	-	-	-	-
O=C(C[n+]1cc(-c2ccc(Br)cc2)n2c1CCCCC2)c1ccccc1	?	0	0	?	1.7µM	?
Cc1cc2ncn(/N=C/c3ccc([N+](=O)[O-])s3)c2cc1C	0	0	11µM	?	2.6µM	3.7µM
Cc1ccc(NC(=O)CCCn2nc(C)c3c(C)n(-c4ccccc4)nc3c2=O)cc1C	0	-	0	-	0	?
CCOc1ccc(/C=N/NC(=O)c2ccc(CSc3nc4ccccc4[nH]3)cc2)cc1	?	?	?	?	0	0
Clc1ccccc1N=C1NN=C(c2cccs2)CS1	0	?	?	?	0	0
Cc1cccc(CNC(=O)c2ccc3oc(=O)n(Cc4ccccc4)c3c2)c1	0	?	-	-	-	-
COc1ccc2[nH]c(C)c(CCNC(=S)Nc3cccc(C)c3)c2c1	?	?	0[8.37 µM]	?	?	?
O=C(NCc1ccccc1)C(c1ccc(-c2ccccc2)cc1)n1c(=O)c(-c2ccco2)nc2ccccc21 (stereo not drawn)	0	-	-	-	-	-
O=c1cc2nc(-c3ccccc3)nc(SCc3cccc(Br)c3)n2[nH]1	0	0	-	-	-	-
CCc1ccc2c(c1)C1(C(=O)N2)N2CCCC2C(C(=O)c2ccc3ccccc3c2)C12C(=O)Nc1ccccc12 (stereo not drawn)	?	?	?	?	?	2.3µM
Cc1cc(C)c(NC(=S)N(CCN(C)C)Cc2cccs2)c(C)c1	0	0	0	?	0	3.3µM
O=C(N/N=C/c1c(O)ccc2ccccc12)c1[nH]ncc1Br	-99	16µM	?	?	12µM	12µM
COc1ccc(CNC(=O)O[C@H]2CC[C@@]34CCCN3C(=O)CCC[C@H]4[C@H]2Cc2ccccc2)cc1OC	0	-	-	-	-	-
Cc1cc(C)c2c(c1)cc(C)c1nnc(SCC(=O)N3CCCc4ccccc43)n12	0	0	0	0	0	5.86µM
Nc1nnc(SCC(=O)NNC(=O)c2ccc(Cl)cc2)s1	-73	-	0	-	0	0
CC1CCCCN1CCNC(=O)CCc1nnc2n(Cc3ccccc3)c(=O)c3ccccc3n12 (stereo not drawn)	0	-	?	-	?	?
Cc1ccc(C)c(NC(=O)CN(C)C(=O)c2cccc(S(=O)(=O)N3CCCC3)c2)c1	0	0	0	0	?	?
COc1ccc2nc(N=NC3=C(O)CC(C)(C)CC3=O)sc2c1	-95	15µM	?	13µM	0	0
SMILES	HCMV inh	Lassa entry inh	HCV inhibitor	Marburg entry inh	Pf growth 48h	Pf growth 96h
O=C1CN(C(=O)c2ccc(S(=O)(=O)N3CCCCC3)cc2)C(c2ccc(F)cc2)c2cc(F)ccc2N1 (stereo not drawn)	0	0	-	?	-	-
C=CCn1c(SCC#N)nc2sc(CC)cc2c1=O	0	0	0	0	0	0
C[C@@]12C(=O)Nc3ccc(Cl)cc3C(=O)N1[C@H]1c3ccccc3OC[C@@H]1[C@@H]2c1ccccc1	-	-	?	-	13.1µM	10.4µM
O=C(COc1cccnc1[N+](=O)[O-])N1CCC(Cc2ccccc2)CC1	-75.8	0	0	?	-	-
O=C(NCCN1CCOCC1)c1cc(-c2ccc(F)cc2)on1	0	0	0	0	0	0.29µM
COC(=O)c1ccc(CNc2ccc(C(C)=O)cc2)cc1	0	-	-	-	-	-
CCOCCCNc1nc2ccccc2n2c(CC)nnc12	0	0	-	-	-	-
COCCCN=C1NN=C(c2cc(C)n(Cc3ccccc3Cl)c2C)CS1	-64.5	?	?	?	?	?
